This note sets out measurements from PubChem BioAssay AID488854 (National Center for Advancing Translational Sciences (NCATS), 2010).

Where “and” joins values, the source holds several entries; their conditions need not be identical. Equal entries are not always repeated. Results filed as inconclusive are left out. Calls of active or inactive are those of the source. Calls follow the shape of the dose curve; as a rule, active = well fitted activation curve with a large enough effect; inconclusive = small, poorly fitted or top-dose-only effect; inactive = no such curve, though single readings can be large or run the other way.

Chain of Lysosomal acid glucosylceramidase (Homo sapiens) (P04062 whole entry N409S): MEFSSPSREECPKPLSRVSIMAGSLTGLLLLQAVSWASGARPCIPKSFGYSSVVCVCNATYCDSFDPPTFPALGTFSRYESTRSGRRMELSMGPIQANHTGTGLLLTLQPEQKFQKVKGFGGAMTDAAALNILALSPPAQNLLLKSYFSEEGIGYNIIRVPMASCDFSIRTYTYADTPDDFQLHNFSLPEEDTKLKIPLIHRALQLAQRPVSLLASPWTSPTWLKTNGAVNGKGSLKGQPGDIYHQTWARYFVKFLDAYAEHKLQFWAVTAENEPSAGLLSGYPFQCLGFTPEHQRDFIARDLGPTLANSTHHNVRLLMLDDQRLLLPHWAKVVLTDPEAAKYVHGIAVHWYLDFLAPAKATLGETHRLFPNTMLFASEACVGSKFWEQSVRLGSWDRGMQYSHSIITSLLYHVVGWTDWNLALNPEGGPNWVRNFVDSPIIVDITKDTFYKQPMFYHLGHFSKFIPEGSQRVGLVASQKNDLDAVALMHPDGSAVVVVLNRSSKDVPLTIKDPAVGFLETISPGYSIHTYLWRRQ

For the assay, the target named is Lysosomal acid glucosylceramidase (Homo sapiens) (UniProt P04062). Kind of assay: qHTS Assay for Inhibitors and Activators of N370S glucocerebrosidase as a Potential Chaperone Treatment of Gaucher Disease: Confirmation for Probe SAR. To be noted: N370S GC spleen homogenate, 4MU-glucoside fluorescence; series mostly up to 57.5 µM. From the text:
NIH Chemical Genomics Center [NCGC] NIH Molecular Libraries Probe Production Centers Network [MLPCN] MLPCN Grant: MH086442-01 Assay Submitter (PI): Wei Zheng Glucocerebrosidase (GC) catalyzes the hydrolysis of beta-glucocerebroside to glucose and ceramide in lysosomes. Mutations in the glucocerebrosidase gene result in Gaucher disease, an autosomal recessive lysosomal storage disorder. Many of the mutations encountered in patients with Gaucher disease are missense alterations that may cause misfolding, decreased stability and/or mistrafficking of this lysosomal protein. […] These inhibitors include iminosugar analogs and three non-iminosugar inhibitors identified from a previous HTS of 62,000 compounds with the wild type recombinant enzyme. However, the enhancement of enzyme activity by the chaperone action of an enzyme inhibitor must be balanced against the direct inhibition of the enzyme. An enzyme activator could also function as a chaperone by binding to the enzyme and helping to correct its misfolding and mistrafficking. While activators for GC have not yet been identified, they may have better therapeutic potential than inhibitors. Therefore the discovery and development of chemical activators may provide a new strategy for the chaperone therapy. We have optimized a new assay using N370S mutant GC derived from the spleen of a Gaucher patient. […] In addition, the MLPCN compound library has expanded, which increases the chance of finding new and better probes.
NCGC Assay Protocol Summary: This is a fluorogenic enzyme assay with 4-methylumbelliferyl-beta-D-glucopyranoside as the substrate and N370S glucocerebrosidase from human spleen homogenate as the enzyme preparation. Upon the hydrolysis of this fluorogenic substrate, the resulting product, […] which can be detected by a standard fluorescence plate reader. Data were normalized to the controls for basal activity (without enzyme) and 100% activity (with enzyme). The AC50 values were determined from concentration-response data modeled with the standard Hill equation. Assay buffer: 50 mM citric acid (titrated with potassium phosphate to pH 5.0), 100 mM potassium chloride, 10 mM sodium chloride, 1 mM magnesium chloride, 0.01% Tween-20. 1536-well assay protocol: (1) Add 2 ul/well of spleen homogenate (27 ug final) (2) Add 23 nL compounds in DMSO solution. The final titration was 0.5 nM to 58 uM. (3) Add 2 ul of substrate (1 mM final) (4) Incubate at 37C for 40 min. (5) Add 2 ul stop solution (1M NaOH and 1M Glycine mixture, pH 10) (6) Detect the assay plate in a ViewLux plate reader (PerkinElmer) with Ex=365 nm and Em=440nm. Keywords: Glucocerebrosidase, beta-glucosidase, Gaucher Disease, pharmacological chaperone, chaperone therapy, high throughput screening, glucocerebrosidase inhibitor, MLSMR, MLSCN, NIH Roadmap, qHTS and NCGC
A general note: qHTS replaces the single test concentration by a dilution series.
Regarding `CCc1ccc(NC(=O)c2cnn3c(C)cc(C)nc23)cc1`, the Potency was 4.11 µM (active).
As to `Cc1cc(-c2ccccc2)nc2c(C(=O)Nc3ccc4c(c3)CCC4)cnn12`, the Potency is 8.19 µM (active).
As to `CCCCN(CCCNC(=S)NCCCc1cnc[nH]1)c1ccc(Br)cn1`, the Potency entry is “inactive”.
On to `Cc1cc(C)n2ncc(C(=O)Nc3ccc4c(c3)CCC4)c2n1`, for which the Potency was 3.26 µM (active).
Turning to `Cc1cc(C)n2ncc(C(=O)Nc3ccc4c(c3)OCCO4)c2n1`, the Potency was 5.8 µM (active).
Turning to `COc1ccc(NC(=O)c2cnn3c(C)cc(C)nc23)cc1F`, the Potency is 0.819 µM (active).
The same measure for `C=C1C=C(C(F)F)n2ncc(C(=O)Nc3ccc(C(C)CC)cc3)c2N1` (stereo not given): 2.51 µM (active).
As to `Cc1cc(C)n2ncc(C(=O)Nc3cc(Cl)cc(Cl)c3)c2n1`, the Potency was 25.9 µM (active).
Turning to `Cc1cc(-c2ccccc2)n2ncc(C(=O)Nc3ccc(Cl)c(Cl)c3)c2n1`, the Potency entry was “inactive”.
As to `Cc1ccc(NC(=O)c2cnn3c(C)cc(C)nc23)cc1`, the Potency is 3.26 µM (active).
As to `O=C(Nc1ccc2c(c1)CCC2)c1cnn2c1NC(=C1CC1)C=C2C(F)F`, the Potency is 3.98 µM (active).
Regarding `Cc1cc(C)n2ncc(C(=O)NC3CCCCC3)c2n1`, the Potency was 13 µM (active).
The same measure for `C#Cc1ccc(NC(=O)c2cnn3c(C)cc(C)nc23)cc1`: 0.366 µM (active); for `Cc1cc(C)n2ncc(C(=O)Nc3cccc(C#N)c3)c2n1`: “inactive”; for `O=C(Nc1ccccc1Sc1ccccc1)c1cnn2c1NC(=C1CC1)C=C2C(F)(F)F`: 14.1 µM (active).
`COc1ccc(NC(=O)c2cnn3c(-c4ccccc4)cc(C)nc23)cc1`: the Potency entry was “inactive”.
The same measure for `Cc1ccc(NC(=O)c2cnn3c(C)cc(C)nc23)c(C)c1`: 10.3 µM (active).
`O=C(NC1CCCCC1)c1cnn2c1NC(=C1CC1)C=C2C(F)F`: the Potency was 12.6 µM (active).
Take `Cc1cc(C)n2ncc(C(=O)Nc3ccccc3Sc3ccccc3)c2n1`: the Potency is 18.3 µM (active).
For `Cc1cc(C)n2ncc(C(=O)NC3CCC(C(C)(C)C)CC3)c2n1` (stereo not given), the Potency is 8.19 µM (active) and 1.63 µM (active).
The same measure for `Cc1cc(C)n2ncc(C(=O)NC(C)C)c2n1`: “inactive”; for `CC(=O)Nc1ccc(NC(=O)c2cnn3c(C)cc(C)nc23)cc1`: “inactive”.
The same measure for `Cc1cc(C)n2ncc(C(=O)NCc3ccccc3)c2n1`: 32.6 µM (active); for `Cc1cc(C)n2ncc(C(=O)Nc3ccc(C)c(C)c3)c2n1`: 1.46 µM (active); for `Cc1cc(C)n2ncc(C(=O)Nc3ccc(Cl)c(Cl)c3)c2n1`: 3.66 µM (active).
As to `Cc1cccc(NC(=O)c2cnn3c(C)cc(C)nc23)c1`, the Potency is 3.66 µM (active).
The same measure for `OC[C@H]1CNC[C@@H](O)[C@@H]1O`: “inactive”; for `Cc1cc(C)n2ncc(C(=O)Nc3ccccc3)c2n1`: 5.17 µM (active); for `Cc1cc(C)n2ncc(C(=O)NCc3ccco3)c2n1`: 41.1 µM (active).
In the case of `COc1ccc(NC(=O)c2cnn3c(C)cc(C)nc23)cc1Cl` it was 2.06 µM (active); in that of `CNC(=O)c1cnn2c(C)cc(C)nc12`, “inactive”; in that of `Cc1cc(C)n2ncc(C(=O)NCC(C)C)c2n1`, 25.9 µM (active).
The same measure for `Cc1cc(C)n2ncc(C(=O)Nc3ccccc3C)c2n1`: 16.3 µM (active); for `Cc1cc(-c2ccccc2)nc2c(C(=O)Nc3ccc(Cl)c(Cl)c3)cnn12`: 6.51 µM (active).
Consider `Cc1cc(-c2ccccc2)n2ncc(C(=O)Nc3ccccc3Sc3ccccc3)c2n1`, for which the Potency entry is “inactive”.
In the case of `COc1ccc(NC(=O)c2cnn3c(C)cc(C)nc23)cc1` it was 6.51 µM (active).
In the case of `Cc1cc(C)n2ncc(C(=O)N3CCCC3)c2n1`, the Potency entry was “inactive”.
With `CC(=O)Nc1ccccc1NC(=O)c1cnn2c(C)cc(C)nc12`, the Potency result was “inactive”.
The same measure for `O=C(Nc1ccccc1Sc1ccccc1)c1cnn2c1NC(=C1CC1)C=C2C(F)F`: 4.61 µM (active); for `Cc1cc(C)n2ncc(C(=O)Nc3cccc(C(F)(F)F)c3)c2n1`: 6.51 µM (active).
